# Measured values reported in ChEMBL document CHEMBL4513141, “CO-ADD screening of NIH (USA) - Clinical Collection” (2021).
# Potency and affinity values are given separately.
# How the values were obtained:
# Staphylococcus aureus = conditions: Concentration 20 uM; ASSAY_TEST Inhibition of Bacterial Growth; detection method Absorption (OD600); MEDIA CAMHB; plate type 384well; NBS; CORNING #3640; time 18 hr
# Escherichia coli = conditions: Concentration 20 uM; ASSAY_TEST Inhibition of Bacterial Growth; detection method Absorption (OD600); MEDIA CAMHB; plate type 384well; NBS; CORNING #3640; time 18 hr
smiles,measurement,setting,value
Cl.O=c1n(CCCN2CCN(c3cccc(Cl)c3)CC2)nc2ccccn12 [TRAZODONE HYDROCHLORIDE],Inhibition,Staphylococcus aureus,11.44%
same,Inhibition,Escherichia coli,0.18%
Cc1onc(-c2ccccc2)c1-c1ccc(S(N)(=O)=O)cc1 [VALDECOXIB],Inhibition,Staphylococcus aureus,10.74%
same,Inhibition,Escherichia coli,4.49%
CN1C(=O)CC[C@H]1c1cccnc1 [COTININE],Inhibition,Staphylococcus aureus,-20.45%
same,Inhibition,Escherichia coli,7.12%
COC(=O)Nc1nc2cc(C(=O)c3ccccc3)ccc2[nH]1 [MEBENDAZOLE],Inhibition,Staphylococcus aureus,7.86%
same,Inhibition,Escherichia coli,3.86%
CC(=O)OCC(=O)[C@@]1(O)CC[C@H]2[C@@H]3CCC4=CC(=O)CC[C@]4(C)[C@H]3C(=O)C[C@@]21C [CORTISONE ACETATE],Inhibition,Staphylococcus aureus,12.24%
same,Inhibition,Escherichia coli,5.41%
COc1ccc(C(=O)NCc2ccc(OCCN(C)C)cc2)cc1OC.Cl,Inhibition,Staphylococcus aureus,-18.22%
same,Inhibition,Escherichia coli,2.89%
N#Cc1ccc(C(c2ccc(C#N)cc2)n2cncn2)cc1 [LETROZOLE],Inhibition,Staphylococcus aureus,12.65%
same,Inhibition,Escherichia coli,-0.32%
CN(CCO)CC(O)Cn1cnc2c1c(=O)n(C)c(=O)n2C.O=C(O)c1cccnc1 (configuration not stated) [XANTHINOL NIACINATE],Inhibition,Staphylococcus aureus,15.77%
same,Inhibition,Escherichia coli,-0.5%
Cl.O[C@@H](c1cc(C(F)(F)F)nc2c(C(F)(F)F)cccc12)[C@H]1CCCCN1,Inhibition,Staphylococcus aureus,36.85%
same,Inhibition,Escherichia coli,7.08%
Cc1ccc(-c2cc(C(F)(F)F)nn2-c2ccc(S(N)(=O)=O)cc2)cc1 [CELECOXIB],Inhibition,Staphylococcus aureus,5.39%
same,Inhibition,Escherichia coli,6.38%
C[C@]12CCC(=O)C=C1CC[C@@H]1[C@@H]2[C@@H](O)C[C@@]2(C)[C@H]1CC[C@]2(O)C(=O)COC(=O)CCC(=O)O [HYDROCORTISONE HEMISUCCINATE ANHYDROUS],Inhibition,Staphylococcus aureus,-27.4%
same,Inhibition,Escherichia coli,4.71%
Cc1[nH]c(=O)c(C#N)cc1-c1ccncc1 [MILRINONE],Inhibition,Staphylococcus aureus,14.68%
same,Inhibition,Escherichia coli,-0.64%
CC(=O)[C@H]1CC[C@H]2[C@@H]3C[C@H](C)C4=CC(=O)CC[C@]4(C)[C@H]3[C@@H](O)C[C@]12C [MEDRYSONE],Inhibition,Staphylococcus aureus,2.89%
same,Inhibition,Escherichia coli,2.65%
CCN1CC(CCN2CCOCC2)C(c2ccccc2)(c2ccccc2)C1=O.Cl (configuration not stated),Inhibition,Staphylococcus aureus,-18.77%
same,Inhibition,Escherichia coli,2.66%
CC1(C)C[C@@H]1C(=O)N/C(=C\CCCCSC[C@H](N)C(=O)O)C(=O)[O-].[Na+] [CILASTATIN SODIUM],Inhibition,Staphylococcus aureus,-4.51%
same,Inhibition,Escherichia coli,-0.62%
CCCc1nc2c(C)cc(-c3nc4ccccc4n3C)cc2n1Cc1ccc(-c2ccccc2C(=O)O)cc1,Inhibition,Staphylococcus aureus,33.03%
same,Inhibition,Escherichia coli,4.91%
CSc1ccc2c(c1)N(CCC1CCCCN1C)c1ccccc1S2.Cl (configuration not stated) [THIORIDAZINE HYDROCHLORIDE],Inhibition,Staphylococcus aureus,2.86%
same,Inhibition,Escherichia coli,7.48%
CCCN[C@H]1CCc2nc(N)sc2C1 [PRAMIPEXOLE],Inhibition,Staphylococcus aureus,-18.52%
same,Inhibition,Escherichia coli,2.75%
O=C1C(c2c(O)[nH]c3ccccc23)=Nc2ccccc21,Inhibition,Staphylococcus aureus,2.27%
same,Inhibition,Escherichia coli,-3.28%
CCCC(CCC)C(=O)O [VALPROIC ACID],Inhibition,Staphylococcus aureus,9.7%
same,Inhibition,Escherichia coli,-0.41%
C=C(CC)C(=O)c1ccc(OCC(=O)O)c(Cl)c1Cl [ETHACRYNIC ACID],Inhibition,Staphylococcus aureus,39.53%
same,Inhibition,Escherichia coli,0.95%
C[C@]12CC[C@@H]3c4ccc(OS(=O)(=O)[O-])cc4CC[C@H]3[C@@H]1CCC2=O.[Na+] [ESTRONE SODIUM SULFATE],Inhibition,Staphylococcus aureus,8.52%
same,Inhibition,Escherichia coli,6.3%
CCc1cccc2c3c([nH]c12)C(CC)(CC(=O)O)OCC3 (configuration not stated) [ETODOLAC],Inhibition,Staphylococcus aureus,5.09%
same,Inhibition,Escherichia coli,-6.35%
Cl.c1ccc(CC2=NCCN2)cc1 [TOLAZOLINE HYDROCHLORIDE],Inhibition,Staphylococcus aureus,7.13%
same,Inhibition,Escherichia coli,4.19%
O=C(O)c1cc(-c2ccc(F)cc2F)ccc1O [DIFLUNISAL],Inhibition,Staphylococcus aureus,-11.25%
same,Inhibition,Escherichia coli,6.27%
COc1ccc2c(c1)c(CC(=O)O)c(C)n2C(=O)c1ccc(Cl)cc1.O,Inhibition,Staphylococcus aureus,8.16%
same,Inhibition,Escherichia coli,7.22%
COc1cc2nc(N3CCN(C(=O)C4COc5ccccc5O4)CC3)nc(N)c2cc1OC (configuration not stated) [DOXAZOSIN],Inhibition,Staphylococcus aureus,8.23%
same,Inhibition,Escherichia coli,5.29%
Cl.O.c1cnc(N2CCN(Cc3ccc4c(c3)OCO4)CC2)nc1,Inhibition,Staphylococcus aureus,13.21%
same,Inhibition,Escherichia coli,-1.86%
Cc1ccc(Cl)c(Nc2ccccc2C(=O)[O-])c1Cl.O.[Na+] [MECLOFENAMATE SODIUM],Inhibition,Staphylococcus aureus,27.36%
same,Inhibition,Escherichia coli,2.5%
Cl.Nc1c2c(nc3ccccc13)CCCC2 [TACRINE HYDROCHLORIDE],Inhibition,Staphylococcus aureus,10.46%
same,Inhibition,Escherichia coli,0.14%
O=C(O[C@H]1[C@H](Oc2ccccc2COC(=O)C2(O)C=CCCC2=O)O[C@H](CO)[C@@H](O)[C@@H]1O)c1ccccc1 (some centres not stated) [TREMULACIN],Inhibition,Staphylococcus aureus,15.86%
same,Inhibition,Escherichia coli,0.23%
